8 compounds from PubChem BioAssay (NCI) can be followed below.

SMILES strings stand for the structures. The panel holds about 83,000 compounds, 20% with a hit somewhere; the sample as a whole holds those more often.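 Compound tested at a single concentration for 48 hours in 96-well plates; a percent growth value below 10 was scored as active.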 Values without a mark were called inactive. Calls of active or inactive are those of the source.

Test in all cases: NCI-60 one-dose screen, 48 h (100 = growth as untreated, 0 = no growth, -100 = all killed)
In one test the test system is HCT-15 colon. The settings on record: 10 µM unless noted.
The subject of another test is HT29 colon. The settings on record: 10 µM unless noted.
The next test deals with SNB-75 CNS. The settings on record: 10 µM unless noted.
Another test relates to SNB-19 CNS. The note with it: 10 µM unless noted.
The subject of a further test is U251 CNS. The note with it: 10 µM unless noted.
A further test deals with PC-3 prostate. The note with it: 10 µM unless noted.
The next test has as its system SK-MEL-5 melanoma. The settings on record: 10 µM unless noted.
Another test concerns UACC-62 melanoma. The note with it: 10 µM unless noted.
For a further test, the system named is LOX IMVI melanoma. The settings on record: 10 µM unless noted.
In a further test the test system is SK-MEL-28 melanoma. The note with it: 10 µM unless noted.
A further test concerns SK-MEL-2 melanoma. The settings on record: 10 µM unless noted.
In a further test the test system is EKVX NSCLC. The settings on record: 10 µM.
A further test concerns SN12C renal. The note with it: 10 µM unless noted.
A further test has as its system UO-31 renal. The settings on record: 10 µM unless noted.
Another test deals with TK-10 renal. The note with it: 10 µM unless noted.
A further test relates to ACHN renal. The note with it: 10 µM unless noted.
A further test has as its system CAKI-1 renal. The settings on record: 10 µM unless noted.
The subject of another test is A498 renal. The note with it: 10 µM unless noted.
The next test relates to CCRF-CEM leukemia. The settings on record: 10 µM.
The next test relates to MOLT-4 leukemia. The settings on record: 10 µM unless noted.

Regarding `COc1ccc(Cn2cc3c(c2-c2ccccc2)CCc2cnoc2-3)cc1N`, the growth was 20% with HCT-15 colon; 10.5% with HT29 colon; 29.1% in the test with SNB-75 CNS; 44.5% with SNB-19 CNS; 24.8% with U251 CNS; 23.7% in the test on PC-3 prostate. In addition, the growth in the test with SK-MEL-5 melanoma is 8.52% (active); with UACC-62 melanoma it was 42.4%; with LOX IMVI melanoma, 31.4%; with SK-MEL-28 melanoma, 63.6%; in the test on SK-MEL-2 melanoma, 41%; with EKVX NSCLC, 16.5%. The growth in the test on SN12C renal was 36.2%; in the test on UO-31 renal, 29.7%; in the test on TK-10 renal it was 76.2%; in the test with ACHN renal, 31%; in the test on CAKI-1 renal it was 7.24% (active); in the test on A498 renal, 1.34% (active). Besides, the growth was 18% in the test on CCRF-CEM leukemia and 25.3% in the test with MOLT-4 leukemia.

Regarding `O=C(NCCCl)Nc1nccnc1OCc1ccc(F)cc1`, the growth with HCT-15 colon is 104%; in the test with HT29 colon, 102%; in the test with SNB-75 CNS, 90.3%; in the test with SNB-19 CNS it was 94.9%; with U251 CNS, 101%; in the test with PC-3 prostate, 96.5%. Moreover, the growth in the test on SK-MEL-5 melanoma was 107%; in the test on UACC-62 melanoma it was 93.7%; in the test with LOX IMVI melanoma, 98.3%; in the test on SK-MEL-28 melanoma, 109%; in the test with SK-MEL-2 melanoma, 100%; with EKVX NSCLC, 97.5%. Besides, the growth with SN12C renal is 94.1%; with UO-31 renal, 86.8%; with TK-10 renal, 138%; with ACHN renal, 105%; in the test with CAKI-1 renal, 89.6%; with A498 renal it was 105%. For the same compound, the growth was 96% with CCRF-CEM leukemia and 91.9% with MOLT-4 leukemia.

Consider `COC(=O)c1ccc2[nH]c(O)c(C(=Nc3ccc(N(C)C(=O)CN4CCN(C)CC4)cc3)c3ccc(C)cc3)c2c1`, for which the growth was -38.5% (active) with HCT-15 colon; -23.3% (active) in the test on HT29 colon; -26.8% (active) in the test on SNB-75 CNS; -10.6% (active) in the test on SNB-19 CNS; -77.2% (active) in the test on U251 CNS; -16% (active) in the test on PC-3 prostate. Further, the growth was -73.1% (active) in the test with SK-MEL-5 melanoma; -19% (active) in the test with UACC-62 melanoma; 4.3% (active) in the test on LOX IMVI melanoma; -8.16% (active) in the test with SK-MEL-28 melanoma; -31.6% (active) with SK-MEL-2 melanoma; 23% with EKVX NSCLC. In addition, the growth with SN12C renal is 9.81% (active); in the test on UO-31 renal, -81.2% (active); in the test with TK-10 renal it was -82.7% (active); in the test with ACHN renal, -61.1% (active); in the test with CAKI-1 renal, -41.6% (active); in the test with A498 renal it was -73.8% (active). In addition, the growth with CCRF-CEM leukemia was 1.57% (active); with MOLT-4 leukemia it was -24.6% (active).

`O=C1NCCN1/N=C/c1c(Cl)nc2n1CCS2`: the growth in the test with HCT-15 colon was 101%; in the test with HT29 colon, 108%; with SNB-75 CNS, 101%; with SNB-19 CNS it was 108%; with U251 CNS, 86.1%; with PC-3 prostate, 76.3%. Besides, the growth in the test with SK-MEL-5 melanoma was 132%; with UACC-62 melanoma, 135%; in the test with LOX IMVI melanoma, 101%; with SK-MEL-28 melanoma, 107%; in the test with SK-MEL-2 melanoma it was 70.2%; with EKVX NSCLC, 111%. In addition, the growth with SN12C renal was 140%; with UO-31 renal it was 58.6%; in the test on TK-10 renal, 116%; in the test on ACHN renal, 108%; with CAKI-1 renal, 98.7%; in the test with A498 renal, 156%. Besides, the results for the growth in the test on CCRF-CEM leukemia and in the test on MOLT-4 leukemia were -62.2% (active) and 96.6%, respectively.

Turning to `COc1ccc(Cn2cc3c(c2-c2ccc(OC)cc2)CCc2cnoc2-3)cc1`, the growth is 14.2% with HCT-15 colon; 7.18% (active) with HT29 colon; 11.4% with SNB-75 CNS; 45.5% in the test on SNB-19 CNS; 24% in the test on U251 CNS; 24.8% in the test on PC-3 prostate. The growth in the test on SK-MEL-5 melanoma is 10.6%; with UACC-62 melanoma it was 44%; in the test on LOX IMVI melanoma, 32.2%; with SK-MEL-28 melanoma, 51.2%; with SK-MEL-2 melanoma, 31%; in the test on EKVX NSCLC, 49.4%. Also, the growth with SN12C renal was 26.5%; in the test with UO-31 renal it was 25.7%; in the test on TK-10 renal it was 69.1%; with ACHN renal, 30.7%; in the test on CAKI-1 renal it was 14.8%; in the test with A498 renal it was 3.78% (active). Also, the growth with CCRF-CEM leukemia was 9.28% (active); in the test on MOLT-4 leukemia, 23.7%.

`COc1cc(-c2nc3c(c(C)nc4c3nnn4-c3ccccc3)c(=O)o2)cc(OC)c1OC`: the growth in the test with HCT-15 colon was 113%; in the test on HT29 colon, 115%; with SNB-75 CNS, 89.6%; in the test on SNB-19 CNS, 110%; in the test with U251 CNS, 111%; with PC-3 prostate, 104%. The growth is 106% in the test with SK-MEL-5 melanoma; 102% with UACC-62 melanoma; 101% in the test with LOX IMVI melanoma; 101% in the test on SK-MEL-28 melanoma; 107% in the test with SK-MEL-2 melanoma; 115% in the test on EKVX NSCLC. Further, the growth was 102% with SN12C renal; 87.9% with UO-31 renal; 104% in the test with TK-10 renal; 103% in the test with ACHN renal; 94.8% in the test on CAKI-1 renal; 61.1% with A498 renal. The growth is 96.2% in the test on CCRF-CEM leukemia and 102% in the test on MOLT-4 leukemia.

Regarding `CCOC(=O)c1cc(-c2ccc(OC)cc2)[nH]c1NNC(=O)CCOC`, the growth with HCT-15 colon was 111%; in the test with HT29 colon it was 112%; with SNB-75 CNS it was 106%; in the test with SNB-19 CNS, 103%; with U251 CNS, 101%; in the test on PC-3 prostate, 93.2%. In addition, the growth in the test with SK-MEL-5 melanoma is 99.3%; in the test with UACC-62 melanoma, 93.6%; with LOX IMVI melanoma, 94.8%; in the test with SK-MEL-28 melanoma, 114%; in the test on SK-MEL-2 melanoma it was 103%; in the test on EKVX NSCLC, 101%. Moreover, the growth with SN12C renal was 107%; with UO-31 renal, 77%; in the test on TK-10 renal it was 63.7%; in the test with ACHN renal, 107%; in the test on CAKI-1 renal it was 88.8%; in the test on A498 renal, 77.8%. Besides, the growth with CCRF-CEM leukemia is 57.8%; with MOLT-4 leukemia, 58.1%.

On to `CN1CCN(Cc2ccc(NC(=O)c3ccc(C#Cc4c(N)ncc5ccc(F)cc45)cc3)cc2C(F)(F)F)CC1`, for which the growth was -55.4% (active) in the test on HCT-15 colon; -73.2% (active) in the test with HT29 colon; -15.1% (active) with SNB-75 CNS; -91.8% (active) with SNB-19 CNS; -75.8% (active) in the test on U251 CNS; -37.2% (active) with PC-3 prostate. Further, the growth was -91.2% (active) with SK-MEL-5 melanoma; -73.3% (active) in the test on UACC-62 melanoma; -94.3% (active) in the test on LOX IMVI melanoma; -97.8% (active) with SK-MEL-28 melanoma; -40.3% (active) with SK-MEL-2 melanoma; -59.1% (active) in the test on EKVX NSCLC. For the same compound, the growth is -71.3% (active) in the test on SN12C renal; -56.8% (active) with UO-31 renal; -42.2% (active) in the test with TK-10 renal; -92.6% (active) in the test with ACHN renal; 42.7% in the test with CAKI-1 renal; 77.9% in the test with A498 renal. For the same compound, the growth was -40.2% (active) with CCRF-CEM leukemia and -55.2% (active) in the test with MOLT-4 leukemia.
